# Where a name gives a salt, the structure may show the parent alone.
# Experiments:
# Assay in all cases: Euclidean distance of Cell Painting phenotypic profile (signed KS, 77 features) to DMSO centroid (dimensionless distance); 5 or 10 uM (library dependent); higher = stronger phenotypic change vs DMSO (phenoactivity)
# Conditions in all cases: 48 h
# 786-O = system: 786-O
# Method in brief: (§1)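 Harmony extracted 77 features from 20X confocal images (9 fields/well) of stained cells, scoring each as a signed Kolmogorov-Smirnov statistic against same-plate vehicle wells. The cells, five cancer lines and a healthy fibroblast line, had received library compounds for 48 h at 10 or 5 uM depending on library, with 0.1% DMSO final. Phenoactivity is the Euclidean distance from each plate-position-corrected, correlation-weighted, top-dose replicate-averaged profile to the median vehicle profile.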
# A549 = system: A549
# Method in brief: as §1
# DU145 = system: DU145
# Method in brief: as §1
# FB = system: FB
# Method in brief: as §1
# HEPG2 = system: HEPG2
# Method in brief: as §1
# OVCAR4 = system: OVCAR4
# Method in brief: as §1
SMILES,Euclidean distance (786-O),Euclidean distance (A549),Euclidean distance (DU145),Euclidean distance (FB),Euclidean distance (HEPG2),Euclidean distance (OVCAR4)
NC[C@H]1O[C@H](O[C@H]2[C@H](O)[C@@H](O[C@H]3O[C@H](CO)[C@@H](O)[C@H](N)[C@H]3O)[C@H](N)C[C@@H]2N)[C@H](O)[C@@H](O)[C@@H]1O [Kanamycin sulfate],1.57,0.801,1.16,0.974,2.18,1.35
Clc1ccc2c(c1)CCc1cccnc1C2=C1CCNCC1 [Desloratadine],1.38,0.811,1.51,1.83,2.17,1.88
CC(=O)N(O)CCCCCNC(=O)CCC(=O)N(O)CCCCCNC(=O)CCC(=O)N(O)CCCCCN [Deferoxamine mesylate],2.45,2.58,6.88,2.61,2.02,2.86
Cc1onc(-c2ccccc2)c1-c1ccc(S(N)(=O)=O)cc1 [Valdecoxib],1.12,1.19,0.983,1.21,0.509,1.58
CCc1nc(C(N)=O)c(Nc2ccc(N3CCC(N4CCN(C)CC4)CC3)c(OC)c2)nc1NC1CCOCC1 [Gilteritinib (ASP2215)],2.93,3.06,3.49,3.66,3.86,2.89
CCCCC[C@H](O)/C=C/[C@H]1[C@H](O)CC(=O)[C@@H]1CCCCCCC(=O)O [Alprostadil],1.36,0.929,0.936,1.16,0.927,1.2
Cc1ccc(NC(=O)c2cccc(C(C)(C)C#N)c2)cc1Nc1ccc2ncn(C)c(=O)c2c1,1.3,2.03,1.98,3.42,1.53,0.804
COc1cc(NS(=O)(=O)c2ccc(N)cc2)ncn1 [Sulfamonomethoxine],0.83,0.926,0.778,0.916,0.669,1.12
CC(=O)O[C@H]1C[C@@]2(C)[C@@H](C[C@@H](O)[C@H]3[C@@]4(C)CC[C@@H](O)[C@@H](C)[C@@H]4CC[C@@]32C)/C1=C(\CCC=C(C)C)C(=O)O [Fusidate Sodium],1.27,0.59,1.88,1.32,0.533,1.2
C=C1CC[C@H](O)C/C1=C/C=C1\CCC[C@]2(C)[C@@H]([C@H](C)CCCC(C)(C)O)CC[C@@H]12 [Calcifediol],1.61,0.811,0.927,1.4,0.618,2.24
N=C(N)NC(=N)N1CCOCC1 [Moroxydine HCl],1.5,0.937,1.25,0.666,0.422,1.22
CC[C@H](Nc1ncnc2[nH]cnc12)c1oc2ccccc2c(=O)c1-c1cccc(F)c1 [Tenalisib (RP6530)],0.975,0.66,0.791,1.47,0.466,0.678
CCCCc1ncc(/C=C(\Cc2cccs2)C(=O)O)n1Cc1ccc(C(=O)O)cc1 [Eprosartan Mesylate],0.683,0.706,1.64,0.647,1.3,1.44
N[C@@H]1CONC1=O [D-Cycloserine],1.67,1.18,1.43,0.939,0.865,0.96
Cc1cn([C@@H]2C[C@@H](O)[C@H](CO)O2)c(=O)[nH]c1=O [Telbivudine],1.15,0.884,0.651,1.53,0.469,1.12
Cc1cnc(NC(=O)C2=C(O)c3ccccc3S(=O)(=O)N2C)s1 [Meloxicam],0.664,0.746,2.37,0.881,1.84,0.784
CC1Cc2ccccc2N1NC(=O)c1ccc(Cl)c(S(N)(=O)=O)c1 (stereo unspecified) [Indapamide],0.856,0.679,1.26,0.772,1.91,1.41
O=C(O)/C=C/c1ccc(Cn2ccnc2)cc1 [Ozagrel HCl],0.843,0.862,1.12,0.899,1.97,1.61
CCOC(=O)O[C@]1(C(=O)OCCl)CC[C@H]2[C@@H]3CCC4=CC(=O)C=C[C@]4(C)[C@H]3[C@@H](O)C[C@@]21C [Loteprednol etabonate],1.18,2.23,1.71,1.66,0.658,1.81
Cc1nc(N)sc1-c1ccnc(Nc2ccc(N3CCOCC3)cc2)n1,2.86,3.52,1.18,1.92,2.08,2.59
CC(C(=O)O)c1ccc2c(c1)[nH]c1ccc(Cl)cc12 (stereo unspecified) [Carprofen],1.08,0.684,0.84,1.38,0.421,1.11
